Assay results published in PubChem BioAssay AID504660 (National Center for Advancing Translational Sciences (NCATS), 2011).
Among all 360,000 compounds or so, about 3,700 (1%) were called active. Cut-off read from the data, not from the text of the source: active = activation above about 30%; inactive = the rest. The list comes from a sample in which actives are over-represented; it also holds similar structures and randomly drawn compounds.

Each molecule was assayed against D(1A) dopamine receptor (Homo sapiens) (UniProt P21728) (assay: Allosteric Agonists of the Human D1 Dopamine Receptor: qHTS). Settings: HEK293 T-REx D1 cells, calcium flux, agonist mode; at 2 µM; active compounds read high.
D(1A) dopamine receptor (Homo sapiens), sequence (P21728 whole entry, looked up): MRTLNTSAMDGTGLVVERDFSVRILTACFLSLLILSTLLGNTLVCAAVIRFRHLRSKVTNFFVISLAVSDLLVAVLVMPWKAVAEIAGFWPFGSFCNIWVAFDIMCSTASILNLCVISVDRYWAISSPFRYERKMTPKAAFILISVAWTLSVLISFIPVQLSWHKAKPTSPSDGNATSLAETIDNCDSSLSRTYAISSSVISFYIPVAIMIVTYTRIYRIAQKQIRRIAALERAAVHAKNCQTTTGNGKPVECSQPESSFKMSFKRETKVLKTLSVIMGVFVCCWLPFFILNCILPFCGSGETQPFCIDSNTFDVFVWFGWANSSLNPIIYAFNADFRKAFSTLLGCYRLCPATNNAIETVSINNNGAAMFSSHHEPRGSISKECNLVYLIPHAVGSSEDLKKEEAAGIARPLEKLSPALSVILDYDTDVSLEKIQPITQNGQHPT
How it was run: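 Tetracycline-induced HEK293 TREx D1 cells, force-coupled to calcium signalling, were dye-loaded with a no-wash calcium kit. Compound was pin-added after a 10 s baseline. Fluorescence was read kinetically at 1 cycle/s for 180 s, with calcium rises flagged as agonism.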
Note: 0% is about no effect.

activation, inactive:
CC(=O)NC(=S)NNC(=O)c1ccc(Br)cc1 0.645%, Cc1ccc(C(=O)N/C(=C/c2ccco2)C(=O)NCCc2c[nH]c3ccccc23)cc1C 2.88%, COc1cccc(CNC(=O)c2ccc3c(c2)N(Cc2ccc(C(F)(F)F)cc2)C(=O)c2ccccc2S3)c1OC 7.24%, CCOc1ccc(N(Cc2ccccc2)C(=O)c2nc(S(C)(=O)=O)ncc2Cl)cc1 1.14%, Cc1ccc(NC(=O)c2oc3ccccc3c2NC(=O)Cc2cccs2)cc1 5.67%, O=c1n(Cc2cccc(C(F)(F)F)c2)c2ccccc2c2nc(-c3ccccc3)nn12 5.18%, CN1CCOc2cc(S(=O)(=O)N3CCN(S(=O)(=O)c4c(F)cccc4F)CC3)cnc21 1.83%, CSc1ccc(C2C(C(=O)Nc3ccccc3)=C(C)Nc3nc4ccccc4n32)cc1 (configuration not stated) -0.673%, COc1cc(OC)c(NC(=O)C2CCCN2C(=O)OCc2ccccc2)cc1Cl (configuration not stated) -0.285%, O=C(Nc1ccc(F)cc1F)c1cnn(-c2ccc(F)cc2)c1-n1cccc1 2.54%, Cc1ccccc1-n1c(C)cc(/C=N/NC(=O)c2ccc(CN3CCOCC3)cc2)c1C 9.59%, CCc1ccccc1NC(=O)c1sc2nc3c(cc2c1N)CN(Cc1ccccc1)CC3 0.298%, CCOc1ccc(CCNC(=O)c2c(C)oc3ncn(C)c(=O)c23)cc1 0.93%, CCSC1=NCCN1C(=O)c1ccc(S(=O)(=O)N(CC)CC)cc1 1.17%, Cc1cc2c(s1)c1cnn(Cc3c(F)cccc3Cl)c(=O)c1n2C 0.794%, O=C(Nc1nccs1)C1CCCN1S(=O)(=O)c1cccc2cccnc12 (configuration not stated) 0.517%, Cc1cccc(Nc2cc(C)nc(-n3nc(C)cc3C)n2)c1 -1.13%, O=C(NCCCN1CCCCC1)c1ccc2c(c1)NC(=O)C(N1CCOCC1)S2 (configuration not stated) 1.92%, COc1ccc(CCNC(=O)c2ccc(CS(=O)(=O)c3ccc(Br)cc3)o2)cc1OC 17.3%, Cc1cccc(S(=O)(=O)c2cn(Cc3ccccc3)c3cc(N4CCOCC4)c(F)cc3c2=O)c1 1.08%, CCOc1ccc(S(=O)(=O)Nc2ccc3oc4c(c3c2)CC(C)CC4)cc1 (configuration not stated) 8.18%, Cc1ccc(NC(=O)CCCNC(=O)c2ccc(Cl)cc2)cc1S(=O)(=O)N1CCOCC1 0.321%, CCOC(=O)c1c(C)oc2nc(C)nc(N3CCN(c4ccc(OC)cc4)CC3)c12 0.866%, COc1ccc(C(CNCC(=O)Nc2ccccc2F)N(C)C)cc1 (configuration not stated) 0.114%, COc1cccc(CNc2nccn(-c3ccc(OC)c(OC)c3)c2=O)c1 1.78%, CCCc1cc(=O)n2[nH]c(NCc3ccc(CC)cc3)nc2n1 1.79%, Cc1cccc(C(=O)Nc2ccc(-c3nc4ccccc4s3)c(C)c2)c1 6.34%, N#C/C(=C\c1ccccc1F)c1nc2ccccc2c(=O)[nH]1 6.41%, O=C(CC(c1cccs1)N1Cc2ccccc2C1=O)Nc1ccc(F)c(F)c1 (configuration not stated) 10.6%, COc1ccc(CCC(=O)NCCc2csc(-c3ccc(Cl)cc3)n2)cc1 5.93%, CCOCCCNC(=O)c1ccc2nc(CCc3ccccc3)oc2c1 0.808%, COCCNc1nc(N)c([N+](=O)[O-])c(N2CCCCCC2)n1 2.99%, CCc1c(C)sc(NC(=O)c2cccs2)c1C(N)=O 0.933%, CCN(CC(=O)Nc1ccc2c(c1)OCO2)S(=O)(=O)c1ccccc1 2.93%, Cc1ccc(CN2CCC(CNC(=O)c3cnn(-c4ccccc4Cl)c3C3CCN(C(=O)OC(C)(C)C)CC3)CC2)cc1 27.5%, Fc1cccc(Cl)c1COc1ccc(-c2nnco2)cc1 4.97%, Fc1ccccc1CCNc1nnnn1-c1ccccc1 5.56%, C=CCOc1cccc(CNCc2cccnc2)c1 3.75%, CSc1ccccc1-c1nnc(NC(=O)c2ccc3c(c2)OCCO3)o1 0.0799%, Cc1cc(=O)n(CC(=O)Nc2cccc([N+](=O)[O-])c2)c(-n2nc(C)cc2C)n1 -0.478%, O=C(CCc1ccccc1)Nc1nn[nH]n1 3.14%, CCOC(=O)c1oc2ccc(S(=O)(=O)n3nc(-c4ccccc4OC)cc3N)cc2c1C 4.93%, CCC(C(=O)Nc1cccc(-c2nc3cccnc3s2)c1C)c1ccccc1 (configuration not stated) 6.2%, COc1ccc(-c2cc(-c3ccc(F)cc3)nc3c2COc2ccccc2-3)cc1 -0.494%, COc1ccc(Cl)cc1S(=O)(=O)Nc1cccc(C(=O)O)c1 2.88%, Cc1nc(SCCOc2ccc(Cl)cc2)[nH]c(=O)c1Cc1ccccc1 -1.18%, O=C(CN1C(=O)/C(=C/c2ccccc2F)Sc2ccccc21)NCc1cccnc1 4.38%

activation, active:
COc1ccc(-c2onc3ccc(C(C)=O)cc23)cc1 68%, COc1ccc(S(=O)(=O)c2c(Nc3ccc(C)cc3)sc(C(=O)c3ccc(C)cc3)c2N)cc1 56.2%, Nc1c(C(=O)c2cccs2)sc2nsc(SCCN3CCCCC3)c12 257%, CC(C)c1ccc(Cn2c(COc3ccccc3)nc3ccccc32)cc1 32.7%, CCCCCOc1ccc(CSC2=NCCN2)cc1[N+](=O)[O-] 42.9%, COC(=O)c1sc(-c2ccc(C(C)(C)C)cc2)cc1NC(=O)/C=C/C(=O)O 33%, CC(C)(c1ccccc1)c1ccc(OCCN)cc1 63.3%, CCCN(CCC)S(=O)(=O)c1ccc(C(=O)N2CC3CCC(CC3)C2)cc1 37.1%, Cc1ccccc1NC(=S)NC(=O)Cc1ccc(Cl)cc1 69.1%, C=CCSc1nnc(N2C(=O)C(O)=C(C(=O)c3ccco3)C2c2ccc(F)cc2)s1 (configuration not stated) 54.8%
